The campaign covered roughly 410,000 compounds. About 3,100 (0.76%) were called active. The sample holds actives, similar compounds and a random draw of the others, so the mix is not that of the screen. A number with no mark means an inactive call. The call rests on the fitted dose curve; in most records, active means well fitted cell-killing curve with a large enough effect; inactive means no such curve, though single readings can be large or run the other way.
Potency means the concentration at half of the fitted maximal effect.

A short description of this test: qHTS for Inhibitors of TGF-b: Cytotox Counterscreen. The note with it: HepG2 CAGA-GFP viability, ATP luminescence, 18 h; series mostly up to 46.1 µM; activity change, negative = cytotoxicity: at the top concentration. Summed up: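 CellTiter-Glo luminescence gave cytotoxicity after 18 hours at 37 degrees C. The cells were HepG2 CAGA-GFP in 1% FBS DMEM, stimulated with 500 pg/mL TGF-beta after compound addition. %Activity was normalised to no-cell wells (complete cell-killing) and DMSO (no toxicity), and curves were fitted and classified.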
A general note: qHTS replaces the single test concentration by a dilution series.
With `CC(C)c1ccc(NC(=O)Cn2nnc(C(=O)NCCc3ccccc3)c2N)cc1`, the “activity change, negative = cytotoxicity” value was -11.7%.
With `Cc1cccc(N(Cc2ccccc2)C(=O)c2ccccc2F)c1`, the “activity change, negative = cytotoxicity” value was 0.172%.
With `CC(C)(C)n1ncc2c(=O)n(Cc3ccc(C(=O)c4ccccc4)cc3)cnc21`, the “activity change, negative = cytotoxicity” value was 0.159%.
For `Cc1ccc(OCC(=O)Nc2ccc(NC(=O)c3cccs3)cc2)c(C)c1`, the Potency is 1.12 µM (active).
Regarding `COc1ccccc1CNS(=O)(=O)c1cc(Br)cc2c1N(C(C)=O)C(C)C2` (stereo not drawn), the “activity change, negative = cytotoxicity” value was -4.39%.
Regarding `C/C=C/NNC(=O)Cc1ccc(OC)cc1`, the “activity change, negative = cytotoxicity” value was -54.5%.
Regarding `CCn1cc(CN2CCC(C(=O)Nc3cccc(-c4cccc(Cl)c4)c3)CC2)c(C)n1`, the Potency was 12.6 µM (active).
In the case of `CCOC(=O)c1c(C)[nH]c(CCC(=O)NCCCN2CCN(c3cc(C)ccc3C)CC2)c1C`, the “activity change, negative = cytotoxicity” value is -89.7%.
For the compound `Cc1ccc(-c2nc(S(=O)(=O)c3ccc(C)cc3)c(N3CCCCCC3)o2)cc1`, the “activity change, negative = cytotoxicity” value was -18.7%.
With `Cc1csc[n+]1CCC1CCCCC1`, the “activity change, negative = cytotoxicity” value was -12.3%.
Consider `O=C(Cn1cc(/C=N/NC(=O)c2cccc(C(F)(F)F)c2)c2ccccc21)Nc1ccc(F)cc1`, for which the “activity change, negative = cytotoxicity” value is -34.7%.
In the case of `COc1ccc(Cn2c(C(=O)O)c(CNCCc3cccs3)c3ccc(OC)cc32)cc1`, the “activity change, negative = cytotoxicity” value was -6.96%.
With `COC(=O)c1ccc(Cn2c(SCC(=O)N(C)c3ccccc3)nc3ccccc32)cc1`, the “activity change, negative = cytotoxicity” value was -22%.
For `CC1(C)Cc2ccccc2-c2c[nH]c(=O)n21`, the “activity change, negative = cytotoxicity” value was -4.31%.
`N#C/C(=C\c1ccccc1F)c1nc2ccccc2c(=O)[nH]1`: the “activity change, negative = cytotoxicity” value was -15%.
Consider `CC1CCCN(Cc2c(O)ccc3c(=O)c(Oc4ccc(C(C)(C)C)cc4)c(C(F)(F)F)oc23)C1` (stereo not drawn), for which the “activity change, negative = cytotoxicity” value was -8.79%.
Same read-out and setting: under `CCOc1ccccc1N(CC)C(=O)Nc1cn(C)c(=O)c2ccccc12` stands -16.5%; under `CCOC(=O)c1c(SCC(=O)Nc2cccc(C)c2C)nc(=O)[nH]c1C`, -0.809%.
In the case of `O=C(CSc1nc(=O)[nH]c2c1CCCC2)Nc1cc(C(F)(F)F)ccc1Cl`, the “activity change, negative = cytotoxicity” value was -17.4%.
Turning to `COCCNC(=O)c1ccc2c(c1)N(Cc1cccc(Cl)c1)C(=O)c1ccccc1S2(=O)=O`, the “activity change, negative = cytotoxicity” value is -23.1%.
As to `Cc1ccc2nc(NC(=O)c3nc(SCc4ccccc4F)ncc3Cl)sc2c1`, the “activity change, negative = cytotoxicity” value is 7.36%.
Same read-out and setting: under `Cc1cccc(NC(=O)c2ccc(COc3ccccc3[N+](=O)[O-])o2)n1` stands -26.2%; under `COc1ccc(CNC(=O)C(Cc2ccccc2)n2cccc2)cc1` (stereo not drawn), 1.79%; under `COc1cc2nc(NCC(C)c3ccccc3)n3nc(-c4ccccc4)nc3c2cc1OC` (stereo not drawn), -2.39%.
For `Cc1ccccc1C(=O)Nc1sc2c(c1C(=O)N1CCC(C)CC1)CCCC2`, the “activity change, negative = cytotoxicity” value was -3.63%.
`Cc1ccc(NC(=O)c2nc(S(=O)(=O)Cc3cccc(C)c3)ncc2Cl)cc1`: the Potency is 7.08 µM (active).
In the case of `CCN1CCN(c2ccc(/C=C/c3ccnc4ccccc34)cc2)CC1`, the “activity change, negative = cytotoxicity” value is -46.6%.
Take `CCc1nnc(NS(=O)(=O)c2ccc(NC(=S)NC(=O)/C=C/c3cccs3)cc2)s1`: the “activity change, negative = cytotoxicity” value is -1.11%.
For the compound `COc1cc(CN(C(=O)c2ccccc2Br)c2ccccn2)cc(OC)c1OC`, the “activity change, negative = cytotoxicity” value is -2.61%.
As for `Cc1ccc(C)c(S(=O)(=O)n2nc(C)c(S(=O)(=O)N3CCC(C)CC3)c2C)c1`, the “activity change, negative = cytotoxicity” value is -2.91%.
As for `CN(C)c1ccc(/C=C2\C=Cc3ccccc32)cc1Br`, the “activity change, negative = cytotoxicity” value was -30.3%.
Same read-out and setting: with `CCOC(=O)C1CCCN(C(=O)c2ccc3c(c2)sc2nc(-c4ccc(CC)cc4)cn23)C1` (stereo not drawn) the figure was -20.7%.
Take `Cc1ccc(OS(=O)Nc2cccc3nccnc23)cc1` (stereo not drawn): the Potency was 15.8 µM (active).
With `CC1=C/C(=N\OS(=O)(=O)c2ccccc2)C=CC1=O`, the Potency is 12.6 µM (active).
Consider `NC1=CC(=O)C(=O)c2cccnc21`, for which the Potency was 6.31 µM (active).
On to `CCOc1ccc(NC(=O)CN(Cc2ccccc2)S(=O)(=O)c2ccc(Cl)cc2)cc1`, for which the “activity change, negative = cytotoxicity” value is -26.9%.
Take `CCOC(=O)c1c(C)oc2nc(C)nc(N(CC(C)C)CC(C)C)c12`: the “activity change, negative = cytotoxicity” value is -42.6%.
Turning to `Cc1cccc(-c2nnc(SC(C)C(=O)Nc3ccccc3)n2C)c1` (stereo not drawn), the “activity change, negative = cytotoxicity” value was -21.4%.
Still for that read-out and setting: with `O=C(c1ccco1)N(Cc1cccs1)c1ccc(O)cc1` the figure was -6.33%.
With `Cc1ccccc1CN1CCC(CNC(=O)c2c(C)oc3ncnc(N4CCCCC4)c23)CC1`, the “activity change, negative = cytotoxicity” value was -36.1%.
The same measure, in the same setting: under `CCN(CC)/[N+]([O-])=N/Oc1cc(O/[N+]([O-])=N/N2CCCC2CO)c([N+](=O)[O-])cc1[N+](=O)[O-]` (stereo not drawn) stands -4.3%; under `COc1ccc(-c2cc(C(=O)NCc3cc(OC)c(OC)c(OC)c3)[nH]n2)cc1`, -6%.
For the compound `Cc1ccc(CS(=O)(=O)c2ncc(Cl)c(C(=O)Nc3nnc(C)s3)n2)cc1`, the Potency is 15.8 µM (active).
Regarding `OC(c1ccc(Cl)cc1)c1ncc(-c2ccc(Cl)cc2)[nH]1` (stereo not drawn), the Potency was 11.2 µM (active).
In the case of `CC1=C(C(=O)OCC2CCCCC2)C(c2c(F)cccc2Cl)CC(=O)N1` (stereo not drawn), the “activity change, negative = cytotoxicity” value is 1.73%.
Still for that read-out and setting: under `O=C(NC(c1ccc(-c2ccccc2)cc1)c1cnccn1)C1CCN(CCOc2ccc(Cl)cc2Cl)CC1` (stereo not drawn) stands -103%.
As for `Cc1cccc(CS(=O)(=O)c2ncc(Cl)c(C(=O)Nc3ccc(F)cc3)n2)c1`, the Potency is 10 µM (active).
For `CN(C)c1ccc(C=Nc2ccc(/C=C/c3ccnc4ccccc34)cc2)cc1`, the “activity change, negative = cytotoxicity” value is -25.8%.
